Test systems include HT29 colon; SNB-75 CNS; SNB-19 CNS; PC-3 prostate; SK-MEL-5 melanoma; UACC-62 melanoma; LOX IMVI melanoma; SK-MEL-28 melanoma; SK-MEL-2 melanoma; EKVX NSCLC; SN12C renal; UO-31 renal; TK-10 renal; ACHN renal; CAKI-1 renal; CCRF-CEM leukemia; MOLT-4 leukemia; U251 CNS; A498 renal.
Holding throughout (test): NCI-60 one-dose screen, 48 h (100 = growth as untreated, 0 = no growth, -100 = all killed)
Holding throughout (settings): 10 µM unless noted

SMILES strings stand for the structures. About 83,000 compounds went through this panel and 20% of them were active in at least one assay; those are over-represented in the sample as a whole.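 Activity criterion: percent growth below 10, measured after cells in 96-well plates were exposed to a single compound concentration for 48 hours.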 A number with no mark means an inactive call. The source made the active and inactive calls.

For the compound `O=C(NNc1nc(Cl)nc(N2CCN(C(c3ccccc3)c3ccccc3)CC2)n1)c1ccccc1`, the growth in the test with HT29 colon is -78.9% (active); with SNB-75 CNS, -26.3% (active); in the test with SNB-19 CNS it was 32.4%; in the test on PC-3 prostate, -46.9% (active); in the test on SK-MEL-5 melanoma, 79.4%; in the test with UACC-62 melanoma, 3.38% (active). Further, the growth in the test on LOX IMVI melanoma was -88.7% (active); in the test on SK-MEL-28 melanoma, -6.33% (active); with SK-MEL-2 melanoma it was -27% (active); with EKVX NSCLC, 64%; with SN12C renal, -24.2% (active); with UO-31 renal, 68.9%. Also, the growth is 126% with TK-10 renal; -39% (active) in the test with ACHN renal; -51.9% (active) in the test with CAKI-1 renal; -25.1% (active) in the test on CCRF-CEM leukemia; -39.2% (active) with MOLT-4 leukemia.
On to `CN(C)CCCn1c2c(c3ccc(-c4ccn[nH]4)cc3c1=O)C(=O)c1ccccc1-2`, for which the growth in the test with HT29 colon is 15.5%; in the test on SNB-75 CNS, 53.1%; in the test on SNB-19 CNS, 22.7%; in the test with U251 CNS it was 16.9%; in the test on PC-3 prostate, 52.3%; with SK-MEL-5 melanoma, 31.5%. Besides, the growth in the test with UACC-62 melanoma is 50.3%; in the test on LOX IMVI melanoma it was 15%; in the test on SK-MEL-28 melanoma, 89.8%; in the test on SK-MEL-2 melanoma, 121%; in the test with EKVX NSCLC it was 34.2%; in the test on SN12C renal, 5.41% (active). Also, the growth with UO-31 renal is 25.5%; in the test with TK-10 renal, 54.4%; with ACHN renal it was -28.9% (active); in the test on A498 renal, 52.4%; in the test with CCRF-CEM leukemia, 0.484% (active); in the test with MOLT-4 leukemia, -0.72% (active).
For the compound `O=S(=O)(NCCNc1nccc(-c2c(-c3cccc(F)c3)nc3occn23)n1)c1cccc2ccccc12`, the growth in the test with HT29 colon is 34.2%; in the test on SNB-75 CNS it was 61.4%; with SNB-19 CNS, 67.1%; with U251 CNS, 59.7%; with PC-3 prostate, 30.6%; in the test with SK-MEL-5 melanoma, 30%. Besides, the growth is 45.1% in the test with UACC-62 melanoma; 59.7% in the test with LOX IMVI melanoma; 73% with SK-MEL-28 melanoma; 58.3% with SK-MEL-2 melanoma; 48.5% in the test with EKVX NSCLC; 47.6% in the test with SN12C renal. Further, the growth with UO-31 renal is 15.9%; in the test with TK-10 renal, 47.1%; in the test on ACHN renal, 40.5%; in the test with CAKI-1 renal it was 25%; in the test on A498 renal, 37.7%; in the test on CCRF-CEM leukemia it was 43.8%. For the same compound, the growth in the test with MOLT-4 leukemia was 26.3%.
Take `Cc1ccc(C2C3CC4CCCCC4N3[C@@]3(C(=O)Nc4cc(Cl)ccc43)C2C(=O)c2nc3ccccc3[nH]2)cc1` (some centres undefined): the growth was 19.5% in the test with HT29 colon; 45.1% with SNB-75 CNS; 49.7% in the test with SNB-19 CNS; 38% with U251 CNS; 25.3% with PC-3 prostate; 45% with SK-MEL-5 melanoma. Further, the growth with UACC-62 melanoma was 54.7%; with LOX IMVI melanoma it was 29.7%; in the test on SK-MEL-28 melanoma, 66.2%; in the test on SK-MEL-2 melanoma it was 59.7%; in the test on EKVX NSCLC it was 27.3%; in the test with SN12C renal, 44.8%. Moreover, the growth was 19.8% with UO-31 renal; 39.6% with TK-10 renal; 40.5% in the test on ACHN renal; 16.5% in the test with CAKI-1 renal; 27.8% in the test with CCRF-CEM leukemia; 2.61% (active) in the test with MOLT-4 leukemia.
`COc1cc(C2CC(c3cccc(Nc4ccncc4)c3)=NN2c2cc(Cl)cc(Cl)c2)cc(OC)c1OC` (centres undefined): the growth is -28% (active) in the test with HT29 colon; 25.9% in the test on SNB-75 CNS; 50.7% in the test on SNB-19 CNS; -51.1% (active) with U251 CNS; -36.1% (active) with PC-3 prostate; 2.57% (active) in the test with SK-MEL-5 melanoma. Besides, the growth in the test on UACC-62 melanoma is 94.5%; in the test with LOX IMVI melanoma, -90.9% (active); with SK-MEL-28 melanoma, -78.5% (active); with SK-MEL-2 melanoma, 71.4%; in the test with EKVX NSCLC it was 65.8%; in the test on SN12C renal it was 9.72% (active). The growth in the test with TK-10 renal was 34%; in the test on ACHN renal, -66.5% (active); in the test on CAKI-1 renal, 8.57% (active); in the test with A498 renal it was 84%; with CCRF-CEM leukemia, -17.5% (active); with MOLT-4 leukemia, -22.7% (active).
Regarding `C=C(C)[C@@H]1CC[C@]2(C=O)CC[C@]3(C)[C@H](CC[C@@H]4[C@@]5(C)CCCNC(C)(C)[C@@H]5CC[C@]43C)[C@@H]12`, the growth was 110% in the test on SNB-75 CNS; 84.6% in the test on SNB-19 CNS; 50.4% in the test with U251 CNS; 48% in the test with PC-3 prostate; 66% with SK-MEL-5 melanoma; 69.9% in the test on UACC-62 melanoma. Further, the growth was 84.9% in the test with LOX IMVI melanoma; 96.7% in the test with SK-MEL-28 melanoma; 89.5% in the test on SK-MEL-2 melanoma; 96.6% in the test on EKVX NSCLC; 74.1% in the test with SN12C renal; 69% with UO-31 renal. The growth is 88.2% with TK-10 renal; 88.1% with ACHN renal; 89.4% in the test with CAKI-1 renal; 59.7% with CCRF-CEM leukemia; 49.1% in the test with MOLT-4 leukemia.
Regarding `O=S(=O)(NCCCNc1nccc(-c2c(-c3cccc(O)c3)nc3occn23)n1)c1ccc(F)cc1`, the growth is 36.3% in the test on HT29 colon; 104% in the test with SNB-75 CNS; 113% in the test with SNB-19 CNS; 95.3% in the test with U251 CNS; 81.4% in the test with PC-3 prostate; 35.7% with SK-MEL-5 melanoma. In addition, the growth is -1.99% (active) in the test on UACC-62 melanoma; 44.4% with LOX IMVI melanoma; 33.7% with SK-MEL-28 melanoma; 50.6% in the test on SK-MEL-2 melanoma; 101% with EKVX NSCLC; 74.9% in the test with SN12C renal. For the same compound, the growth is 92.1% in the test with UO-31 renal; 116% with TK-10 renal; 79.1% in the test on ACHN renal; 72.2% with CAKI-1 renal; 89% in the test on CCRF-CEM leukemia; 70% in the test with MOLT-4 leukemia.
For `COc1cc(/C=C/C(=O)c2ccc(Nc3ncnc4ccccc34)cc2)cc(OC)c1`, the growth in the test on HT29 colon is -38.1% (active); in the test with SNB-75 CNS, 70.9%; in the test on SNB-19 CNS it was 62%; in the test with U251 CNS, 34.2%; with PC-3 prostate, 43.9%; with SK-MEL-5 melanoma it was 90.8%. Further, the growth is 76.9% with UACC-62 melanoma; 5.65% (active) in the test with LOX IMVI melanoma; 86.3% in the test with SK-MEL-28 melanoma; 112% with SK-MEL-2 melanoma; 79.3% in the test on EKVX NSCLC; 71.3% with SN12C renal. Further, the growth with UO-31 renal was 51.2%; with TK-10 renal it was 79.1%; with ACHN renal it was 76.8%; with CAKI-1 renal it was 69.3%; with A498 renal, 85.9%; with CCRF-CEM leukemia, 20.6%. The growth in the test with MOLT-4 leukemia is 19.1%.

The record behind these values is PubChem BioAssay (NCI).
